# From paper PMC5540273 (PLoS ONE, 2017)
# Test system: INSR
# Conditions: concentration: 1 μM,replicates: in singlicate; n = 1
# 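Further: KINOMEscan kinase panel screen.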
row,Structure (SMILES),%Inh
1,Cn1ccc2ncnc(Oc3ccc(NC(=O)Nc4cnn(C(C)(C)C)c4)c(Cl)c3)c21,11%
2,COc1cc2ncn(-c3cc(OCC4CCCCC4)c(C(N)=O)s3)c2cc1OC [GSK204559],14%
3,COc1cccc(CNC(=O)NC2CCN(c3ccnc(Nc4cc(OC)c(OC)c(OC)c4)n3)C2)c1 (stereo not shown) [GSK1379765],0%
4,Cn1ccc2ncnc(Oc3ccc(NC(=O)Nc4cccc(C(F)(F)F)c4)c(F)c3)c21,2%
5,CNC(=O)c1ccccc1Nc1nc(Nc2cccc(CS(C)(=O)=O)c2)ncc1C.O=CO [GSK1520489],96%
6,C[C@@H](Oc1cc(-n2cnc3cc(-c4cnn(C)c4)ccc32)sc1C(N)=O)c1ccccc1Cl [GSK580432],0%
7,COc1cc(Nc2nccc(N3CCC(NC(=O)c4cccc(C#N)c4)C3)n2)cc(OC)c1OC (stereo not shown) [GSK1379751],0%
8,Cc1ccn2nc(-c3ccc(F)cc3)c(-c3ccncc3)c2c1.Cl [GW457859],0%
9,CN1CCN(CCNc2nc3cc(Oc4ccc(NC(=O)Nc5cc(C(F)(F)F)ccc5F)cc4)ccc3[nH]2)CC1.Cl.Cl [GW768504],5%
10,NC(=O)c1ccc(-c2cc3ncnc(SCC(=O)O)c3s2)cc1,0%
11,CC(=O)c1c(-c2ccncc2)[nH]c(-c2ccncc2)c1C [GW493036],0%
12,O=C(Nc1cccc(C(F)(F)F)c1)c1cccc(Oc2ccc3nccn3n2)c1,2%
13,CC(=O)Nc1nc2cnc(Nc3cc(NC(=O)c4cccc(CC(C)(C)C#N)c4)ccc3C)nc2s1,16%
14,COc1ccc(Nc2nccc(N3CCC(NC(=O)c4cccc(C#N)c4)C3)n2)cc1 (stereo not shown) [GSK1379730],0%
15,Cl.c1ccc(Oc2ccc(Nc3ccnc4cc(-c5ccc(CN6CCNCC6)o5)ccc34)cc2)nc1 [GW567142],20%
16,O=C(Nc1ccc(Oc2ccc3nc(NC(=O)C4CC4)cn3n2)c(F)c1)c1cccn(-c2ccccc2)c1=O,0%
17,Cl.Cl.NC[C@H](CC1CCCCC1)NC(=O)c1ccc(-c2ccnc3[nH]ccc23)s1 [GSK1581428],5%

row,Structure (SMILES),%Inh
1,COC(=O)Nc1nc2cc(Oc3ccc(NC(=O)Nc4cc(C(F)(F)F)ccc4Cl)cc3)ccc2[nH]1.Cl [GW697465],0%
2,CC(C(=O)NC1CCN(c2ccnc(Nc3ccc(F)cc3)n2)C1)c1ccc(Cl)cc1 (stereo not shown) [GSK1379713],0%
3,O=C(NCC1CC1)c1ccc(-c2cc(C(=O)NC3CC3)ccc2F)cc1 [GW810445],0%
4,CCN1CCN(CCCC(=O)Nc2n[nH]c3nc(-c4ccc(O)cc4)c(Br)cc23)CC1 [SB-731579],0%
5,Cc1nnc(-c2ccc3occ(-c4ccc(S(C)=O)cc4)c3n2)o1 (stereo not shown),0%
6,CC(C)S(=O)(=O)N1CCN(Cc2ccc3c(c2)nc(NC(=O)c2ccsc2)n3C[C@H](O)c2ccccc2)CC1 [GW635815],67%
7,Cn1ccc2ncnc(Oc3ccc(NC(=O)Nc4cccc(C(F)(F)F)c4)c(Cl)c3)c21,16%
8,Cn1ccc2ncnc(Oc3ccc(NC(=O)Nc4ccnc(C(F)(F)F)c4)c(Cl)c3)c21,5%
9,Cc1cccc2c(-c3ccncc3)c(-c3ccc(F)cc3)nn12.Cl [GW461487],0%
10,Cc1ccc2c(-c3ccnc(Nc4ccc(C(F)(F)F)cc4)n3)cnn2n1 [GW819776],14%
11,Cc1n[nH]c2cc(Nc3ccnc(Nc4cccc(CN5CCOCC5)c4)n3)ccc12 [GW682569],7%
12,CCn1c(-c2nonc2N)nc2cncc(Br)c21 [SB-738004],0%
13,CN1CCN(CCCNc2nccc(-c3c(-c4ccc(F)cc4)nn4cc(C(N)=O)ccc34)n2)CC1 [GW622475],2%
14,Nc1nccc(-c2ccc3c(N)n[nH]c3c2)n1 [GSK1034945],0%
15,Cc1ccc(C(=O)Nc2ccc(Oc3ccc4nc(NC(=O)C5CC5)cn4c3)c(F)c2)c(=O)n1-c1ccccc1,0%
16,Cn1ccc2ncnc(Oc3ccc(NC(=O)Nc4cncc(C(F)(F)F)c4)c(Cl)c3)c21,0%
17,NC(=O)Nc1sc(-c2ccc(F)cc2)cc1C(N)=O [GW789449],37%
